Inconclusive results are not listed. Active and inactive are the calls of the source. Unless noted, the call rests on the fitted dose curve; in most records, active means well fitted curve in the direction sought with a large enough effect; inconclusive means small, poorly fitted or top-dose-only effect, or another doubt; inactive means no such curve, though single readings can be large; an effect the other way counts as inactive or inconclusive. Bridge positions count the residues as written; N and C are the ends. Square brackets hold non-standard residues; d marks the D form. Peptide text beside a SMILES is read from it. * marks the point of attachment. Octanoyl(6-Me) = CCC(C)CCCCC(=O)*; Dab = NCC[CH](N)C(=O)O
Assays:
CP185 = experiment: qHTS profiling for inhibitors of Plasmodium falciparum proliferation (AID 504749); further: nearly all actives have a fitted effect of over 60% in size; further: potency means the concentration at half of the fitted maximal effect; conditions: P. falciparum in erythrocytes, SYBR Green DNA, 72 h; series mostly up to 28.7 µM
Method in brief: (§1)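 P. falciparum-infected erythrocytes (0.3% parasitemia, 2.5% hematocrit final) were exposed to compounds for 72 h at 37 C in 5% CO2, then lysed with SYBR Green buffer overnight at room temperature; parasite DNA fluorescence was normalized to artemisinin and DMSO controls.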

CP194 = experiment: as above; conditions: P. falciparum in erythrocytes, SYBR Green DNA, 72 h; series mostly up to 28.7 µM
Method in brief: as §1

CP201 = experiment: as above; conditions: P. falciparum in erythrocytes, SYBR Green DNA, 72 h; series mostly up to 28.7 µM
Method in brief: as §1

CP211 = experiment: as above; conditions: P. falciparum in erythrocytes, SYBR Green DNA, 72 h; series mostly up to 28.7 µM
Method in brief: as §1

CP215 = experiment: as above; conditions: P. falciparum in erythrocytes, SYBR Green DNA, 72 h; series mostly up to 28.7 µM
Method in brief: as §1

CP217 = experiment: as above; conditions: P. falciparum in erythrocytes, SYBR Green DNA, 72 h; series mostly up to 28.7 µM
Method in brief: as §1

CP297 = experiment: as above; conditions: P. falciparum in erythrocytes, SYBR Green DNA, 72 h; series mostly up to 28.7 µM
Method in brief: as §1

DIV14 = experiment: as above; conditions: P. falciparum in erythrocytes, SYBR Green DNA, 72 h; series mostly up to 28.7 µM
Method in brief: as §1

DIV30 = experiment: as above; conditions: P. falciparum in erythrocytes, SYBR Green DNA, 72 h; series mostly up to 28.7 µM
Method in brief: as §1

ICS = experiment: as above; conditions: P. falciparum in erythrocytes, SYBR Green DNA, 72 h; series mostly up to 28.7 µM
Method in brief: as §1

JCK = experiment: as above; conditions: P. falciparum in erythrocytes, SYBR Green DNA, 72 h; series mostly up to 28.7 µM
Method in brief: as §1

N140 = experiment: as above; conditions: P. falciparum in erythrocytes, SYBR Green DNA, 72 h; series mostly up to 28.7 µM
Method in brief: as §1

TAB113 = experiment: as above; conditions: P. falciparum in erythrocytes, SYBR Green DNA, 72 h; series mostly up to 28.7 µM
Method in brief: as §1

TAB165 = experiment: as above; conditions: P. falciparum in erythrocytes, SYBR Green DNA, 72 h; series mostly up to 28.7 µM
Method in brief: as §1

[1] = target: Estrogen receptor (Homo sapiens) (UniProt P03372); experiment: qHTS assay for small molecule antagonists of estrogen receptor alpha signaling (AID 588513; active means well fitted curve in the direction sought with a large enough effect in the signal ratio, with a control signal flat, not every such curve was filed as active; the % refers to the signal ratio)
Method in brief: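 Antagonist mode: inhibition of 0.5 nM 17-beta-estradiol-driven beta-lactamase reporter in HEK 293 ER-alpha-UAS-bla cells, 18 h at 37C, CCF4 readout after 2 h at RT. Normalised to estradiol and DMSO; titration fitted to Hill.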

[2] = target: Estrogen receptor (Homo sapiens) (UniProt P03372); experiment: qHTS assay for small molecule agonists of estrogen receptor alpha signaling (AID 588514; calls by dose curve; further: nearly all actives have a fitted effect of over 70% in size; further: potency means the concentration at half of the fitted maximal effect)
Method in brief: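 Reporter-gene assay. […] controls beta-lactamase in HEK 293 GripTite cells; after 18 hrs with compound, CCF4 substrate is added for 2 hrs and fluorescence is read.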

[3] = target: Vitamin D3 receptor (Homo sapiens) (UniProt P11473); experiment: qHTS assay for small molecule antagonists of vitamin D receptor signaling (AID 588541; calls by dose curve;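 further: receptor activated by calcitriol during compound treatment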)
Method in brief: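 VDR-UAS-bla HEK293T cells (2000/well, 2% charcoal-stripped FBS) were treated with titrated compounds plus 1-alpha,25-dihydroxyvitamin D3 (50 nM or 3 nM final) for 16 h at 37 C. CCF4 beta-lactamase fluorescence was read; Hill fits gave IC50.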

[4] = S16 Schwann cell PMP22 intronic element firefly luciferase assay (AID 624032); further: nearly all actives have a fitted effect of over 30% in size; further: potency means the concentration at half of the fitted maximal effect
Method in brief: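 Rat S16 Schwann cells stably carrying a PMP22 intronic element-driven Fluc reporter were seeded overnight, then exposed to compounds for 24 h at 37 °C. Luminescence was normalized to PTC124 (positive control) and DMSO (0% activity).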

CP325 = experiment: qHTS profiling for inhibitors of Plasmodium falciparum proliferation (AID 504749); further: nearly all actives have a fitted effect of over 60% in size; further: potency means the concentration at half of the fitted maximal effect; conditions: P. falciparum in erythrocytes, SYBR Green DNA, 72 h; series mostly up to 28.7 µM
Method in brief: as §1

[5] = target: Glucocorticoid receptor (Homo sapiens) (UniProt P04150); experiment: qHTS assay for small molecule antagonists of glucocorticoid receptor signaling (AID 588533; active means well fitted inhibition curve with a large enough effect in the signal ratio, with a control signal flat, not every such curve was filed as active; the % refers to the signal ratio;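 further: cells stimulated with 2 nM dexamethasone as agonist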)
Method in brief: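 Antagonist-mode qHTS: compound titrations added to GRE-bla HeLa cells, then dexamethasone 2 nM final; 18 h, 37 C. CCF4 FRET fluorescence normalized to dexamethasone and DMSO; IC50 from Hill fit.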

Measured: Potency

Sequence of Vitamin D3 receptor (Homo sapiens) (P11473 whole entry, looked up): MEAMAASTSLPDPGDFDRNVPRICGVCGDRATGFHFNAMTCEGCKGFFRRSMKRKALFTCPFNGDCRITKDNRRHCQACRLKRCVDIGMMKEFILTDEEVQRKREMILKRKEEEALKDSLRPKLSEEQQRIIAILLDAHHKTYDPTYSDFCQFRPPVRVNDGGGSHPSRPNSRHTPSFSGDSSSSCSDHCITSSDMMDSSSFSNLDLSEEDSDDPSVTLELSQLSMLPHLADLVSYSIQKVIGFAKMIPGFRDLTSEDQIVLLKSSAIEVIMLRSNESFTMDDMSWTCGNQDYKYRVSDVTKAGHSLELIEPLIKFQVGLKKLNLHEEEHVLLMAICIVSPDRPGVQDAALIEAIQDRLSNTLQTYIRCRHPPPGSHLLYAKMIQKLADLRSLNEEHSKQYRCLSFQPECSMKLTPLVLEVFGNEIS
Sequence of Estrogen receptor (Homo sapiens) (P03372 whole entry, looked up): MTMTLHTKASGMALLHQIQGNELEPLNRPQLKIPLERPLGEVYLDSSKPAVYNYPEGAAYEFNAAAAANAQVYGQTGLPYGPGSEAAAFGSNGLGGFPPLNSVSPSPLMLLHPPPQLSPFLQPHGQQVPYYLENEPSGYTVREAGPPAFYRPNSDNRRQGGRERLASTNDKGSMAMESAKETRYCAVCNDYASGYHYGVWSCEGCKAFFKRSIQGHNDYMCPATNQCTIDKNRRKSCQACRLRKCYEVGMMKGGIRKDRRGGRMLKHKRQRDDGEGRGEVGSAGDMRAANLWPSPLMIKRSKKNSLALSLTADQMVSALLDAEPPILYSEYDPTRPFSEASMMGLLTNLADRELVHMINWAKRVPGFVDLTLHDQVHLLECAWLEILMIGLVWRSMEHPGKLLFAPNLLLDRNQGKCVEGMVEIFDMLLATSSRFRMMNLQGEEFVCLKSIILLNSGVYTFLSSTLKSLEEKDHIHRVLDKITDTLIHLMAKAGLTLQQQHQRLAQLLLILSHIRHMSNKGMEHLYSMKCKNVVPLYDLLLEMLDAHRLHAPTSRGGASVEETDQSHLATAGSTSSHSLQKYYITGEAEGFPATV
Sequence of Glucocorticoid receptor (Homo sapiens) (P04150 whole entry, looked up): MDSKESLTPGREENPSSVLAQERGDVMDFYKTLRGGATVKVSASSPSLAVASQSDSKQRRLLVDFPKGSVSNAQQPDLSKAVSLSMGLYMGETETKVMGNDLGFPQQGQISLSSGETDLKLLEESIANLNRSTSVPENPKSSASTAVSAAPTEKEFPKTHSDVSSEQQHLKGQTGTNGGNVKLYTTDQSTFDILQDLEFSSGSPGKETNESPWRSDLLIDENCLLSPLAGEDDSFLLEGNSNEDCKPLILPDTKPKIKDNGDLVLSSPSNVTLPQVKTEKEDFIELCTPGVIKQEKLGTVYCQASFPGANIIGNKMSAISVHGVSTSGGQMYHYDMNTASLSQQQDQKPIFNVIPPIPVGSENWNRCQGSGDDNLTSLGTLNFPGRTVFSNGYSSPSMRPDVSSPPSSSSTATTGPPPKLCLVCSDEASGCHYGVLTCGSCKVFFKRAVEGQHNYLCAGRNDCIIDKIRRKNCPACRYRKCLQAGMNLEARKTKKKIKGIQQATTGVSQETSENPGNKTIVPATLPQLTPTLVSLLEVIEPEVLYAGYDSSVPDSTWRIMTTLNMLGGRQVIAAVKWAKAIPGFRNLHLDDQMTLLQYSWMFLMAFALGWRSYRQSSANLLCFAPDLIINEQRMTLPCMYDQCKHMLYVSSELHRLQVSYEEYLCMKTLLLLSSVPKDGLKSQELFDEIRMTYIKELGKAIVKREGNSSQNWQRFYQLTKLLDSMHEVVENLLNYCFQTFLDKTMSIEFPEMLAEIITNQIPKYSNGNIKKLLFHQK

CCN1/C(=C/C=C/C=C/c2sc3ccccc3[n+]2CC)Sc2ccccc21
active: CP185 3.98 µM | CP194 6.75 µM | CP201 12 µM | CP211 6.01 µM | CP215 6.75 µM | CP217 4.47 µM | CP297 12 µM | DIV14 8.49 µM | DIV30 12 µM | ICS 1 µM | JCK 11.2 µM | N140 5.62 µM | TAB113 5.01 µM | TAB165 3.98 µM

O[C@@H]([C@H](O)[C@@H](O)CBr)[C@@H](O)CBr
inactive: [1] | [2] | [3]

CCC(=O)O[C@@H](OP(=O)(CCCCc1ccccc1)CC(=O)N1C[C@H](C2CCCCC2)C[C@H]1C(=O)O)C(C)C (stereo not given in full)
not listed: [1] | [2] | [3] | [5]
inactive: all other assays above

CC1CCC(C(C)C)C(OC(=O)c2ccccc2O)C1 (stereo not given)
not listed: [1] | [2] | [3] | [5]
inactive: all other assays above

O=NCc1ccc([N+](=O)[O-])o1
active: [4] 12.8 µM
inactive: CP194 | CP201 | CP211 | CP217 | CP325 | JCK

Cc1cccc(O)c1
inactive: [2] | [5]

CO/N=C(/C(=O)N[C@@H]1C(=O)N2C(C(=O)O)=CCS[C@H]12)c1csc(N)n1
not listed: DIV14 | [1] | [2] | [3] | [5]
inactive: all other assays above

O=S(=O)(O)c1ccccc1
inactive: [5] | [3]

O=C1CCc2ccccc2O1
inactive: [1] | [5]

Cc1cc(CC(C)CC(C)(C)C)n(O)c(=O)c1 (stereo not given)
active: [4] 16.1 µM | CP185 1.12 µM | CP194 4.26 µM | CP201 4.78 µM | CP211 3.38 µM | CP215 2.13 µM | CP217 2.82 µM | CP297 1.69 µM | CP325 2.39 µM | DIV14 1.51 µM | DIV30 3.79 µM | ICS 2.51 µM | JCK 11.2 µM | N140 1 µM | TAB113 2.82 µM | TAB165 1.78 µM

CC1(C)S[C@@H]2[C@H](NC(=O)COc3ccccc3)C(=O)N2[C@H]1C(=O)O
not listed: [1] | [2] | [5]
inactive: all other assays above

CCC(C)CCCCC(=O)NC(CCN)C(=O)NC(C(=O)NC(CCN)C(=O)NC1CCNC(=O)C(C(C)O)NC(=O)C(CCN)NC(=O)C(CCN)NC(=O)C(CC(C)C)NC(=O)C(Cc2ccccc2)NC(=O)C(CCN)NC1=O)C(C)O (stereo not given) ({Octanoyl(6-Me)}-[Dab]T[Dab][Dab][Dab]FL[Dab][Dab]T; lactam 4-C; configuration not given here)
not listed: CP217 | TAB113 | TAB165 | [1] | [2] | [3] | [5]
inactive: all other assays above

c1ccc2scnc2c1
inactive: [1] | [2] | [5] | [3]

CC(C)(CO)C(O)C(=O)NCCCC(=O)O (stereo not given)
active: CP215 12 µM | TAB165 0.0398 µM
inactive: [4] | TAB113

O=C(O)c1ccccc1C(c1ccc(O)cc1)c1ccc(O)cc1
inactive: [1] | [2] | [5]

Nc1nc(Cl)nc2c1ncn2C1CC(O)C(CO)O1 (stereo not given)
inactive: CP194 | CP201 | CP211 | CP215 | CP297 | CP325 | DIV14 | DIV30

CO[C@@H]1[C@@H](OC2OC(C)C(OC3CC(C)(O)C(OC(=O)CC(C)C)C(C)O3)C(N(C)C)C2O)[C@@H](CC=O)C[C@@H](C)C(=O)/C=C\C2O[C@H]2C[C@@H](C)OC(=O)C[C@H]1OC(C)=O (stereo not given in full)
active: [4] 5.73 µM | CP185 7.94 µM | CP217 10 µM | CP325 2.69 µM | DIV14 12 µM | ICS 5.01 µM | N140 8.91 µM | TAB113 12.6 µM
inactive: JCK

COc1c2ccoc2cc2oc(=O)ccc12
inactive: [1] | [2] | [3]

S=C1NC=NC2N=CNC12 (stereo not given)
active: [4] 2.87 µM
inactive: CP185 | CP217 | ICS | JCK | N140 | TAB113 | TAB165

Cc1ccc(N)c([N+](=O)[O-])c1
inactive: [1] | [2] | [5] | [3]

CC(=O)OC/C=C(\C)CCC=C(C)C
inactive: [1] | [2] | [5]

CCCCOCCO
inactive: [1] | [2] | [5] | [3]

CN1CC[C@H](CN2c3ccccc3Sc3ccccc32)C1
active: [4] 32.2 µM | CP217 11.2 µM | CP297 6.75 µM | CP325 15.1 µM | DIV14 4.26 µM | DIV30 13.5 µM | ICS 2 µM | N140 11.2 µM | TAB165 12.6 µM

O=C1c2ccccc2C(=O)C1c1ccc2ccccc2n1
inactive: [1] | [5] | [3]
active: [2] 1 µM

CCC(O)OC(O)CC (stereo not given)
inactive: [1] | [2] | [5] | [3]

CC1=CC(C)(C)Nc2ccccc21
inactive: [1] | [2] | [3]

CN(C)CCCCCCN(C)C
not listed: [1] | [2] | [4]
inactive: all other assays above

From PubChem BioAssay (NCATS)
